Pf Dd2 growth = qHTS Primary assay for Inhibitors of Plasmodium falciparum Dd2 growth in vitro. P. falciparum Dd2 growth, SYBR Green, 72 h. 4.3% of 120,000 active. Potency, µM (highest dose often 28.9 µM), actives largely listed as inhibitors; active = well fitted inhibition curve with a large enough effect; also: nearly all actives have a fitted effect of over 65% in size
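Readout: SYBR Green fluorescence, 485 nm excitation, 535 nm emission, after ~16 h lysis at 37C. Before that, Dd2-infected red cells (2.5% hematocrit) grew 72 h with compound, 29 uM top final concentration.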
Hits are given with their value; ! = repeats disagree; [ ] = remark or other dose. This excerpt belongs to a sample that is enriched for hits.

COCCN1CCCCCC(O)c2cc(C(=O)N3CCN(CC(C)C)CC3)ccc21 (stereo not drawn) was read as Pf Dd2 growth inactive.
Cn1ccnc1CN1CCOC[C@H]1c1ncc(-c2cccc(Cl)c2)[nH]1 was read as Pf Dd2 growth 5µM.
`O=C(CC1CCCCN(Cc2ccccc2)C1=O)NCc1cccnc1` (stereo not drawn) gave Pf Dd2 growth inactive.
`Cc1nn(-c2ccc(C(C)(C)C)cc2)c(C)c1[C@@H]1C=C[C@@H](NC(=O)c2cccs2)C1` gave Pf Dd2 growth inactive.
Screening CN(Cc1cc(C2CC2)on1)Cc1nnc(C2CC(N)C2)n1C1CC1 (stereo not drawn) returned Pf Dd2 growth inactive.
Screening O=C(NCC(F)(F)F)c1cc(C2CC2)nc2c1c(C1CCCN1)nn2-c1ccccc1 (stereo not drawn) returned Pf Dd2 growth 8.9µM.
`C[S+](=O)([O-])N1CC2(CCN(C(=O)CCC(=O)O)C2)Cc2ccccc21` (stereo not drawn) gave Pf Dd2 growth inactive.
Screening O=C([C@@H]1C[C@@H](O)[C@H](O)[C@@H]2NC(=S)N(c3ccc4c(c3)OCO4)[C@@H]21)N1CCOCC1 returned Pf Dd2 growth inactive.
For Cc1cnc(C2CC2)n1CCNC(=O)C(C)C the results were Pf Dd2 growth inactive.
For O=C1CC(c2ccccc2)N(C(=O)Nc2ccccc2F)CCCCCN1 (stereo not drawn) the results were Pf Dd2 growth inactive.
Screening C#CCNC(=O)C1=NOC2CN(C(=O)C3CC3)CC12 (stereo not drawn) returned Pf Dd2 growth inactive.
Screening Fc1ccccc1OCc1nc(C2CCCNC2)no1 (stereo not drawn) returned Pf Dd2 growth inactive.
For COc1c[nH]c(CN2CCCC(CCc3ccccc3C(F)(F)F)C2)cc1=O (stereo not drawn) the results were Pf Dd2 growth 8.9µM.
For CCc1nc(-c2c3n(c(=O)n(Cc4ccc(C(=O)OC)o4)c2=O)CCCC3)no1 the results were Pf Dd2 growth inactive.
For Cc1ccsc1-c1[nH]nc2ncc(-c3cccnc3)nc12 the results were Pf Dd2 growth inactive.
CCc1noc(-c2cn(C3CCN(C(=O)c4cccn4C)CC3)nn2)n1 was read as Pf Dd2 growth inactive.
`CN(c1ccccc1)c1cc(=O)c2ccnc(N3CCN(c4ccccn4)CC3)c2o1` gave Pf Dd2 growth 13µM.
`C=CCNC(=O)c1cn2c(n1)CN([S+](=O)([O-])c1cccc(C(F)(F)F)c1)CC2` gave Pf Dd2 growth inactive.
CCC(C(=O)NCc1nnc2c(-c3nc(C(C)C)no3)cccn12)c1ccccc1 (stereo not drawn) was read as Pf Dd2 growth inactive.
For O=C(NCc1ccccc1)C1CCN(c2ncnc3c2nc2n3CCCCC2)CC1 the results were Pf Dd2 growth inactive.
For O=C(Nc1cccc(C(F)(F)F)c1)N[C@H]1[C@H](O)[C@@H](N2CCOCC2)[C@@H]2OC[C@H]1O2 the results were Pf Dd2 growth inactive.
COc1cccc(C(=O)N2CCC(C(NC(=O)c3cccs3)C(=O)NCC(C)C)CC2)c1 (stereo not drawn) was read as Pf Dd2 growth inactive.
For CC(C)N1CC2(C1)C(=O)N(Cc1ccccc1F)C(=O)[C@@H]1C[C@@H](O)CN12 the results were Pf Dd2 growth inactive.
Screening O=S(=O)(c1ccc(C(F)(F)F)cc1)N1CCC(n2cnnc2C2CC2)CC1 returned Pf Dd2 growth inactive.
O=C1CCN(C(=O)C2CCN(C(=O)CCc3ccccc3)CC2)CCCCCCN1 was read as Pf Dd2 growth inactive.
For CC(=O)NC1(C)CCN(Cc2cnc(-c3cccc(N(C)C)c3)s2)CC1 the results were Pf Dd2 growth inactive.
For COc1cc(CNC(=O)CN2CCCc3nc(C4CC4)ncc3C2=O)cc(OC)c1 the results were Pf Dd2 growth inactive.
For O=C(OCc1ccccc1)N1CCOCC12CCN(Cc1ccc3[nH]ccc3c1)CC2 the results were Pf Dd2 growth 7.1µM.
O=C(NC1CCCC1)c1ccc2c(=O)n(Cc3ccccc3)c(SCc3ccccc3)nc2c1 was read as Pf Dd2 growth inactive.
`COc1ccc(C(=O)NC2CCN(c3cc(-c4ccc(Cl)cc4)[nH]n3)C2)cc1` (stereo not drawn) gave Pf Dd2 growth 8.9µM.
CCCCN(C)C(=O)c1ccc2c(c1)N(Cc1cccc(F)c1)C(=O)c1ccccc1S2 was read as Pf Dd2 growth inactive.
O=C(c1ccc(C(F)(F)F)cc1)N1CCC2(C1)C(=O)N(c1ccccc1)c1ccccc12 (stereo not drawn) was read as Pf Dd2 growth 10µM.
Screening Cn1nccc1C(=O)NCC1Cn2cccc2CN1Cc1ccccc1 (stereo not drawn) returned Pf Dd2 growth inactive.
CN1CC2(CCCN(CC3CC3)C2)c2cc(C(=O)NCCc3ccccc3)ccc21 (stereo not drawn) was read as Pf Dd2 growth 3.2µM.
Screening CC(=O)NC1(C)CN(Cc2ccc(-c3cccc(F)c3)s2)C1 returned Pf Dd2 growth inactive.
COc1ccc(Nc2cc(C(=O)NCCc3ccccc3)c3ccccc3n2)cc1OC was read as Pf Dd2 growth inactive.
`CC(=O)N1CC2(CCCN2Cc2cccnc2)Cc2ccccc21` (stereo not drawn) gave Pf Dd2 growth inactive.
Cn1cnnc1CC1CCN(C(=O)c2cn3cc(Cl)ccc3n2)CC1 was read as Pf Dd2 growth inactive.
`CC1CCN(c2ccc(NC(=O)c3cccc(Cl)c3)cc2C(=O)O)CC1` gave Pf Dd2 growth inactive.
Screening CCCCCC(=O)N[C@H]1C[C@@H](Cc2cc(COc3ccccc3)on2)C1(C)C returned Pf Dd2 growth 11µM.
CC1(COc2ccccc2)COc2ccc(C(=O)NCc3cccc(F)c3)cc2N1 (stereo not drawn) was read as Pf Dd2 growth inactive.
O=c1c2nc(-c3ccc(O)c(F)c3)ccc2ncn1-c1ccc(F)cc1F was read as Pf Dd2 growth inactive.
COc1ccc2nc([C@H]3CCN(Cc4cccc(C#N)c4)C3)[nH]c2c1 was read as Pf Dd2 growth inactive.
Screening CCn1c(SCC(=O)Nc2cc(Cl)ccc2OC)nc2c([nH]c3ccccc32)c1=O returned Pf Dd2 growth inactive.
Screening COCCNC(=O)c1ccc(OC2CCN(Cc3ncc[nH]3)CC2)c(Cl)c1 returned Pf Dd2 growth inactive.
`O=C(O)c1cncc(-c2cccc(CN3CCOCC3)c2)n1` gave Pf Dd2 growth inactive.
For Cc1cc(C)c(NC(=O)CN2C(=O)c3cccnc3Sc3ccccc32)c(C)c1 the results were Pf Dd2 growth inactive.
`C[C@H]1[C@@H]2[C@@H](O)C([C@H](C)C(=O)NCCN3CCOCC3)CC[C@@]2(C)CC[C@@H]1NC(=O)CC(C)(C)C` (stereo partly drawn) gave Pf Dd2 growth inactive.
O=C(Nc1cccc(Cl)c1)N1CCC2(CC1)SCC(=O)N2Cc1ccco1 was read as Pf Dd2 growth inactive.
Screening O=C(Cc1ccc(Cl)cc1)NC1CCN(c2ccccc2)C1=O (stereo not drawn) returned Pf Dd2 growth inactive.
Screening CCOCCOC1CCN(C(=O)Nc2ccc(OC)cc2)CC1 returned Pf Dd2 growth inactive.
For COc1ccc(-c2nc(C(C)C)nc3c2CCN(C(=O)N(C)C)CC3)cc1 the results were Pf Dd2 growth inactive.
